Experimental data from the supplement of paper PMC10515830.
Where a name gives a salt, the structure may show the parent alone.

What was measured:
Conditions in all cases: 10 µM; exposure time 6 h
[1] = test system: Danio rerio larvae (5 dpf); assay: difference in excitability vs DMSO (percentage points); higher = more excitable than DMSO
Procedure, shortened: (§1)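 In 96-well plates, 48 wild-type zebrafish larvae aged 5 dpf per compound received 100 µL egg water with library compound at 10 µM final for 6 h. Three hours into this, a 3-h programme of moving lines and 100 ms, 400Hz tones ran at 28.5 ℃ while plates were photographed every 6 s. Z-LaP Tracker scored the behaviours, and each is given as the compound mean minus the vehicle control mean in percentage points.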

[2] = test system: Danio rerio larvae (5 dpf); assay: difference in startle response vs DMSO (percentage points); higher = stronger startle than DMSO
Procedure, shortened: as §1

[3] = test system: Danio rerio larvae (5 dpf); assay: difference in activity during first hour vs DMSO (percentage points); higher = more activity than DMSO
Procedure, shortened: as §1

[4] = test system: Danio rerio larvae (5 dpf); assay: difference in habituation to acoustic stimuli vs DMSO (percentage points); higher = more habituation than DMSO
Procedure, shortened: as §1

[5] = test system: Danio rerio larvae (5 dpf); assay: difference in combined optomotor response to red, green and blue moving lines vs DMSO (percentage points); higher = stronger optomotor response than DMSO
Procedure, shortened: as §1

Compound | difference in excitability [1] | difference in startle response [2] | difference in activity during first hour [3] | difference in habituation to acoustic stimuli [4] | difference [5]
Cc1ccc(C)c(OCCCC(C)(C)C(=O)O)c1 [Gemfibrozil] | 14.3 | -10.7 | -1.6 | -4.26 | 4.28
C[C@H](CCC(=O)O)[C@H]1CC[C@H]2[C@@H]3[C@H](O)C[C@@H]4C[C@H](O)CC[C@]4(C)[C@H]3C[C@H](O)[C@]12C [Cholic Acid] | -2.04 | 2.75 | 8.68 | 3.98 | -1.08
O=C(O)C[C@H](O)C[C@H](O)/C=C/c1c(C2CC2)nc2ccccc2c1-c1ccc(F)cc1 [Pitavastatin (calcium salt)] | 10.2 | -3.29 | 4.76 | -3.94 | 13.1
N[C@@H](CC(=O)N1CCn2c(nnc2C(F)(F)F)C1)Cc1cc(F)c(F)cc1F [(-)-Sitagliptin (phosphate)] | 10.7 | -0.289 | -10.7 | -3.48 | -5.35
CC(=O)Nc1nnc(S(N)(=O)=O)s1 [Acetazolamide] | -5.01 | 8.72 | 14.2 | 6.2 | 3.65
CC(C)(C)NC(=O)[C@H]1CC[C@H]2[C@@H]3CC[C@H]4NC(=O)C=C[C@]4(C)[C@H]3CC[C@]12C [Finasteride] | 11.1 | 3.35 | 10.8 | -0.24 | 9
CCCCC[C@H](O)/C=C/[C@H]1[C@H](O)CC(=O)[C@@H]1CCCCCCC(=O)O [Prostaglandin E1] | 15.5 | -3.01 | -8.7 | -1.03 | 0.226
C#C[C@]1(O)CC[C@H]2[C@@H]3CCC4=Cc5oncc5C[C@]4(C)[C@H]3CC[C@@]21C [Danazol] | 6.6 | -7.24 | -23.6 | -10.4 | -17.8
CC(C)n1c(/C=C/C(O)CC(O)CC(=O)O)c(-c2ccc(F)cc2)c2ccccc21 (stereo not given) [Fluvastatin (sodium salt hydrate)] | 11.5 | -2.51 | 4.55 | -1.22 | 3.05
COc1cccc2c1C(=O)c1c(O)c3c(c(O)c1C2=O)C[C@@](O)(C(C)=O)C[C@@H]3O[C@H]1C[C@H](N)[C@H](O)[C@H](C)O1 [Daunorubicin (hydrochloride)] | 19.8 | 4.36 | -3.27 | 5.5 | -1.09
CC1(C)O[C@@H]2C[C@H]3[C@@H]4CCC5=CC(=O)C=C[C@]5(C)[C@H]4[C@@H](O)C[C@]3(C)[C@]2(C(=O)CO)O1 [Desonide] | -1.81 | -1.62 | 0.404 | 6.53 | 1.67
CC(C)NCC(O)COc1ccc(COCCOC(C)C)cc1 (stereo not given) [Bisoprolol (hemifumarate)] | 2.44 | 8.3 | 0.00157 | 3.42 | -3.86
CC(C)(O)CNc1nc(Nc2ccnc(C(F)(F)F)c2)nc(-c2cccc(C(F)(F)F)n2)n1 [Enasidenib] | 15.7 | -3.05 | 12.8 | -6.3 | 2.71
C[C@]12CCC3=C4CCC(=O)C=C4CC[C@H]3[C@@H]1CC[C@@]2(O)CC#N [Dienogest] | 6.14 | -3.1 | 11.2 | 4.78 | 1.22
OB1OCc2cc(F)ccc21 | 13.7 | -1.36 | -11.7 | 2.38 | 4.85
NC(=O)c1ncn([C@@H]2O[C@H](CO)[C@@H](O)[C@H]2O)n1 [Ribavirin] | 3.64 | -0.473 | 21.8 | -4.01 | 5.68
CCN(CC)CCOC(=O)C1(C2CCCCC2)CCCCC1 [Dicyclomine (hydrochloride)] | 9.55 | -4.86 | -8.86 | -5.06 | -3.96
O=C(O)COCCN1CCN([C@H](c2ccccc2)c2ccc(Cl)cc2)CC1 [(R)-Cetirizine (hydrochloride)] | 5.78 | -3.02 | -1.26 | 6.23 | 5.37
COc1cc(Cc2cnc(N)nc2N)cc(OC)c1OC [Trimethoprim] | 2.02 | 3.93 | 12.5 | -7.9 | 12.7
OC(c1cc(C(F)(F)F)nc2c(C(F)(F)F)cccc12)C1CCCCN1 (stereo not given) [Mefloquine (hydrochloride)] | 20.8 | -3.76 | -1.02 | -0.417 | -0.0553
CCOC(=O)C1=C[C@@H](OC(CC)CC)[C@H](NC(C)=O)[C@@H](N)C1 [Oseltamivir (phosphate)] | 1.51 | 3.38 | 8.28 | -5.42 | 3.62
N=C(N)c1ccc(OCCCCCOc2ccc(C(=N)N)cc2)cc1 [Pentamidine] | 17 | 5.88 | -2.12 | 0.725 | 5.19
CCCCC[C@H](O)/C=C/[C@H]1[C@H](O)CC(=O)[C@@H]1C/C=C\CCCC(=O)O [Prostaglandin E2] | 16.7 | -5.41 | 2.46 | 4.14 | 5.15
O=C(Nc1c(Cl)cncc1Cl)c1ccc(OC(F)F)c(OCC2CC2)c1 [Roflumilast] | 18.7 | -2.74 | -14.9 | -8.84 | -5.57
